Drawing on PubChem BioAssay (NCI), this text covers growth inhibition for nine compounds.

About 79,000 compounds went through this panel and 15% of them were active in at least one assay; those are over-represented in the sample as a whole. Unmarked numbers belong to inactive results. Active and inactive are the calls of the source. Rule as the data show it: active = growth inhibition above about 70%; inactive = the rest.

The nature of assay [1]: NCI Yeast Anticancer Drug Screen. Data for the rad50 strain (AID 155).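 Also: 0% = growth of vehicle-only cultures of the same strain.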 To be noted: S. cerevisiae rad50 strain growth inhibition, hits give high values. The procedure, abridged:
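Compounds were tested on a yeast strain with an engineered DNA damage repair alteration; the reported value is growth inhibition normalised to vehicle treatment.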

Assay [2] in a line: NCI Yeast Anticancer Drug Screen. Data for the mec2-1 strain (AID 157). To be noted: S. cerevisiae mec2-1 strain, hits give high values. The procedure, abridged:
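Yeast mec2-1 mutant treated with compound. Readout: growth inhibition vs vehicle controls.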

Assay [3] is described as follows: NCI Yeast Anticancer Drug Screen. Data for the sgs1 mgt1 strain (AID 161).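 Also: 0% = growth of cultures given vehicle only.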 To be noted: S. cerevisiae sgs1 mgt1 strain, hits give high values. The procedure, abridged:
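Inhibition of yeast growth, normalised to vehicle-treated controls, is reported for a strain bearing genetic alterations in DNA damage repair.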

The nature of assay [4]: NCI Yeast Anticancer Drug Screen. Data for the cln2 rad14 strain (AID 165).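 Also: 0% = growth equal to vehicle treated cultures.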 To be noted: S. cerevisiae cln2 rad14 strain, hits give high values. The method, boiled down: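 cln2 rad14 yeast strain; compound exposure; growth inhibition read vs vehicle controls.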
Assay [5] is described as follows: NCI Yeast Anticancer Drug Screen. Data for the bub3 strain (AID 167). To be noted: S. cerevisiae bub3 mutant strain, hits give high values. The method, boiled down:
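Growth of a checkpoint-deficient yeast mutant is measured after compound exposure. Values represent inhibition relative to vehicle.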

A short description of assay [6]: NCI Yeast Anticancer Drug Screen. Data for the mlh1 rad18 strain (AID 175). To be noted: S. cerevisiae mlh1 rad18 strain growth inhibition, hits give high values. The method, boiled down: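 Yeast w/ defined DNA-repair lesions; compound exposure; growth vs vehicle controls → % inhibition.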
Setting [7] is: at 5.0 µM (retest, dose inferred, filed as 0.5).
[8] abbreviates: at 50.0 µM (retest, dose inferred, filed as 5.0).

As to `[CH3][Sn]1([CH3])[O]C(=O)CCN=Cc2c(ccc3ccccc23)[O][Sn]([CH3])([CH3])[O]C(=O)CCN=Cc2c(ccc3ccccc23)[O]1`, the growth inhibition is 57% in assay [1] (setting [7]); 98% (active) in assay [1] (setting [8]); 90.6% (active) in assay [1] (at 50.0 µM); 61% in assay [2] (setting [7]); 99% (active) in assay [2] (setting [8]); 92.8% (active) in assay [2] (at 50.0 µM). For the same compound, the growth inhibition is 82% (active) in assay [3] (setting [7]); 99% (active) in assay [3] (setting [8]); 93% (active) in assay [3] (at 50.0 µM); 24% in assay [4] (setting [7]); 99% (active) in assay [4] (setting [8]); 91.7% (active) in assay [4] (at 50.0 µM). The growth inhibition in assay [5] (setting [7]) was 84% (active); in assay [5] (setting [8]) it was 98% (active); in assay [5] (at 50.0 µM), 92.3% (active); in assay [6] (setting [7]), 93% (active); in assay [6] (setting [8]), 99% (active); in assay [6] (at 50.0 µM), 89.8% (active).
For the compound `CC(=O)NS(=O)(=O)c1ccc(N=Cc2cc(Cl)cc(Cl)c2O)cc1`, the growth inhibition in assay [1] (setting [7]) is 25%; in assay [1] (setting [8]) it was 98% (active); in assay [1] (at 50.0 µM), 83% (active); in assay [2] (setting [7]), 19%; in assay [2] (setting [8]), 99% (active); in assay [2] (at 50.0 µM) it was 92.1% (active). Further, the growth inhibition in assay [3] (setting [7]) is 13%; in assay [3] (setting [8]), 79% (active); in assay [3] (at 50.0 µM) it was 44.5%; in assay [4] (setting [7]), 46%; in assay [4] (setting [8]), 98% (active); in assay [4] (at 50.0 µM) it was 87.8% (active). In addition, the growth inhibition in assay [5] (setting [7]) was 44%; in assay [5] (setting [8]) it was 99% (active); in assay [5] (at 50.0 µM) it was 90.7% (active); in assay [6] (setting [7]), 67%; in assay [6] (setting [8]), 99% (active); in assay [6] (at 50.0 µM), 88% (active).
For `C=C(CN(C)C)C(=O)c1ccc(C)cc1C`, the growth inhibition is 34% in assay [1] (setting [7]); 99% (active) in assay [1] (setting [8]); 99.4% (active) in assay [1] (at 50.0 µM); 18% in assay [2] (setting [7]); 99% (active) in assay [2] (setting [8]); 99.5% (active) in assay [2] (at 50.0 µM). Further, the growth inhibition in assay [3] (setting [7]) is 64%; in assay [3] (setting [8]), 99% (active); in assay [3] (at 50.0 µM) it was 99.4% (active); in assay [4] (setting [7]) it was 24%; in assay [4] (setting [8]), 99% (active); in assay [4] (at 50.0 µM), 99.3% (active). The growth inhibition is 77% (active) in assay [5] (setting [7]); 99% (active) in assay [5] (setting [8]); 56% in assay [5] (at 50.0 µM); 74% (active) in assay [6] (setting [7]); 99% (active) in assay [6] (setting [8]); 99.2% (active) in assay [6] (at 50.0 µM).
Take `Cc1cc(CC(O)(C(F)(F)F)C(F)(F)F)cc(CC(O)(C(F)(F)F)C(F)(F)F)n1`: the growth inhibition in assay [1] (setting [7]) was 12%; in assay [1] (setting [8]) it was 99% (active); in assay [1] (at 50.0 µM), 99.2% (active); in assay [2] (setting [7]) it was 5%; in assay [2] (setting [8]), 98% (active); in assay [2] (at 50.0 µM), 98.5% (active). In addition, the growth inhibition in assay [3] (setting [7]) is -3%; in assay [3] (setting [8]) it was 98% (active); in assay [3] (at 50.0 µM) it was 98.2% (active); in assay [4] (setting [7]) it was 9%; in assay [4] (setting [8]), 98% (active); in assay [4] (at 50.0 µM), 98% (active). The growth inhibition in assay [5] (setting [7]) is -16%; in assay [5] (setting [8]) it was 99% (active); in assay [5] (at 50.0 µM), 99.2% (active); in assay [6] (setting [7]) it was 6%; in assay [6] (setting [8]), 99% (active); in assay [6] (at 50.0 µM), 99% (active).
As to `O=C1CCCC/C1=C\c1ccc(Cl)c(Cl)c1`, the growth inhibition in assay [1] (setting [7]) is 12%; in assay [1] (setting [8]) it was 99% (active); in assay [1] (at 50.0 µM), 98.7% (active); in assay [2] (setting [7]), 6%; in assay [2] (setting [8]), 100% (active); in assay [2] (at 50.0 µM) it was 98.6% (active). In addition, the growth inhibition in assay [3] (setting [7]) was 47%; in assay [3] (setting [8]), 100% (active); in assay [3] (at 50.0 µM), 99% (active); in assay [4] (setting [7]) it was 5%; in assay [4] (setting [8]) it was 99% (active); in assay [4] (at 50.0 µM) it was 95.9% (active). For the same compound, the growth inhibition in assay [5] (setting [7]) is 9%; in assay [5] (setting [8]) it was 99% (active); in assay [5] (at 50.0 µM), 98.2% (active); in assay [6] (setting [7]), 18%; in assay [6] (setting [8]) it was 99% (active); in assay [6] (at 50.0 µM), 99.2% (active).
For `CCCC/C=C1\CCC(CN2CCOCC2)C1=O` (configuration not stated), the growth inhibition in assay [1] (setting [7]) is 56%; in assay [1] (setting [8]) it was 100% (active); in assay [1] (at 50.0 µM), 90.5% (active); in assay [2] (setting [7]) it was 39%; in assay [2] (setting [8]) it was 100% (active); in assay [2] (at 50.0 µM) it was 92.8% (active). Besides, the growth inhibition was 43% in assay [3] (setting [7]); 100% (active) in assay [3] (setting [8]); 91.4% (active) in assay [3] (at 50.0 µM); 44% in assay [4] (setting [7]); 98% (active) in assay [4] (setting [8]); 90.8% (active) in assay [4] (at 50.0 µM). Besides, the growth inhibition is 69% in assay [5] (setting [7]); 100% (active) in assay [5] (setting [8]); 91.2% (active) in assay [5] (at 50.0 µM); 61% in assay [6] (setting [7]); 98% (active) in assay [6] (setting [8]); 90.7% (active) in assay [6] (at 50.0 µM).
Take `Fc1ccc(C2(CCCN3CCc4[nH]c5cc(F)ccc5c4C3)OCCO2)cc1`: the growth inhibition was 31% in assay [1] (setting [7]); 97% (active) in assay [1] (setting [8]); 70.2% (active) in assay [1] (at 50.0 µM); 27% in assay [2] (setting [7]); 98% (active) in assay [2] (setting [8]); 79% (active) in assay [2] (at 50.0 µM). Besides, the growth inhibition in assay [3] (setting [7]) was 25%; in assay [3] (setting [8]), 99% (active); in assay [3] (at 50.0 µM), 84.5% (active); in assay [4] (setting [7]), 18%; in assay [4] (setting [8]), 96% (active); in assay [4] (at 50.0 µM), 83.3% (active). Further, the growth inhibition was 24% in assay [5] (setting [7]); 98% (active) in assay [5] (setting [8]); 39.5% in assay [5] (at 50.0 µM); 29% in assay [6] (setting [7]); 99% (active) in assay [6] (setting [8]); 91% (active) in assay [6] (at 50.0 µM).
Take `C[C@]12CC[C@@H]3c4ccc(O)cc4CC[C@H]3[C@@H]1CC[C@@H]2NCCCCCCO`: the growth inhibition in assay [1] (setting [7]) was 21%; in assay [1] (setting [8]), 25%; in assay [1] (at 50.0 µM), 14.6%; in assay [2] (setting [7]), 18%; in assay [2] (setting [8]), 19%; in assay [2] (at 50.0 µM), 48.6%. Moreover, the growth inhibition in assay [3] (setting [7]) was 18%; in assay [3] (setting [8]) it was 38%; in assay [3] (at 50.0 µM) it was 34.4%; in assay [4] (setting [7]), 26%; in assay [4] (setting [8]), 31%; in assay [4] (at 50.0 µM), -13.2%. For the same compound, the growth inhibition in assay [5] (setting [7]) was 15%; in assay [5] (setting [8]), 34%; in assay [5] (at 50.0 µM) it was -6.1%; in assay [6] (setting [7]), 21%; in assay [6] (setting [8]), 37%; in assay [6] (at 50.0 µM), -3.2%.
Regarding `Cc1cccc(C)c1NC(=O)CCc1nnc(N)n1N`, the growth inhibition in assay [1] (setting [7]) is 17%; in assay [1] (setting [8]), 4%; in assay [1] (at 50.0 µM) it was -20.6%; in assay [2] (setting [7]), -1%; in assay [2] (setting [8]), -3%; in assay [2] (at 50.0 µM) it was 3.75%. Further, the growth inhibition in assay [3] (setting [7]) is 7%; in assay [3] (setting [8]), -2%; in assay [3] (at 50.0 µM), 18.8%; in assay [4] (setting [7]), -6%; in assay [4] (setting [8]) it was 6%; in assay [4] (at 50.0 µM) it was -23.4%. Also, the growth inhibition was -3% in assay [5] (setting [7]); -2% in assay [5] (setting [8]); 8.7% in assay [5] (at 50.0 µM); -3% in assay [6] (setting [7]); -1% in assay [6] (setting [8]); 16.4% in assay [6] (at 50.0 µM).
